Potency data for 40 compounds are collected here from PubChem BioAssay (NCATS).

Inconclusive results are not listed. Where a call stands in place of a potency, no number is given. Activity calls are given as the source filed them. Calls follow the shape of the dose curve; as a rule, active = well fitted inhibition curve with a large enough effect; inconclusive = small, poorly fitted or top-dose-only effect; inactive = no such curve, though single readings can be large or run the other way.

The assay concerns the target Retinaldehyde dehydrogenase 3 (Homo sapiens) (UniProt P47895). Description: qHTS for Inhibitors of the Aldehyde Dehydrogenase Family (ALDH1A3) Primary screen (AID 2061315). As to conditions: ALDH inhibition qHTS; series mostly up to 56 µM. For orientation: In qHTS, concentration-response curves come from the screen itself.
Take `O=C(Nc1ccc(C(F)(F)F)cn1)N1CCN(c2ncccc2C(F)(F)F)CC1`: the Potency entry was “inactive”.
With `CCNC(=O)c1noc(-c2cc(Cl)c(O)cc2O)c1-c1ccc(OC)cc1` the entry was “inactive”; with `CC[C@H]1CN(c2nc(N)c(C(N)=O)nc2Cl)CCN1C1CCN(Cc2ccc(Cl)cc2)CC1`, “inactive”.
Turning to `CNS(=O)(=O)CC1CCC(N(C)c2ncnc3[nH]ccc23)CC1` (stereo not given), the Potency entry was “inactive”.
The entry for `CNc1cc(OC)c(C(=O)N[C@@H]2CCN(Cc3ccccc3)[C@@H]2C)cc1Cl` is “inactive”; for `O=C(O)c1cccc(S(=O)(=O)N2CCc3ccccc3C2)c1` it is “inactive”; for `Cc1[nH]c2ccccc2c1CCNC(=O)c1cccs1` it is “inactive”.
On to `CC1(C)CC=C(C#Cc2ccccc2)c2cc(/C=C/c3ccc(C(=O)O)cc3)ccc21`, for which the Potency entry was “inactive”.
The entry for `Cc1cc(NC(=O)NCCN2CCC(O)(Cc3ccccc3)CC2)c2ccccc2n1` is “inactive”; for `COc1cc(N)c(Cl)cc1C(=O)NC[C@@H]1CCN2CCC[C@@H]12` it is “inactive”.
Consider `N[C@@H](CC(=O)Nc1ccc(Oc2cc(F)c(F)cc2Br)cc1)C(=O)O`, for which the Potency entry is “inactive”.
With `CN1CCC(c2c[nH]c3ccc(NC(=O)c4ccc(F)cc4)cc23)CC1`, the Potency entry was “inactive”.
As to `COc1cccc(OC)c1-c1nc(C(=O)N[C@@H](CC(C)C)C(=O)O)cn1-c1ccnc2cc(Cl)ccc12`, the Potency entry is “inactive”.
The entry for `Cc1c(C(=O)NCc2cccnc2)nn(-c2ccc(Cl)cc2Cl)c1-c1ccc(Cl)cc1` is “inactive”; for `C[C@@H](O[C@H]1OCCN(Cc2nn(P(=O)(O)O)c(=O)[nH]2)[C@H]1c1ccc(F)cc1)c1cc(C(F)(F)F)cc(C(F)(F)F)c1` it is “inactive”; for `CCCCc1c(-c2ccc(OC)cc2)[nH]c2nccnc12` it is “inactive”.
With `CC[N+]1(C/C2=C/CCCCCC2)CCC(NC(=O)C2c3cc(Cl)ccc3Oc3ccc(Cl)cc32)CC1` (stereo not given) the entry was “inactive”.
For `Cc1ccnn1-c1ccc(C(=O)N2CCN(S(=O)(=O)c3ccc(Cl)c(C(F)(F)F)c3)CC2)cc1`, the Potency result was “inactive”.
The entry for `O=C(N[C@H](Cc1cscn1)C(=O)N[C@@H](CC1CCCCC1)[C@@H](O)[C@@H](O)C1CC1)c1nc2ccccc2[nH]1` is “inactive”.
The entry for `CCOc1ccc(NC(=S)N2CCC(C(O)(c3ccccc3)c3ccccc3)CC2)cc1` is “inactive”.
With `CN(C)CC(c1ccc(O)cc1)C1(O)CCCCC1` (stereo not given) the entry was “inactive”; with `O=[N+]([O-])c1cn2c(n1)OC[C@@H](OCc1ccc(-c3ccc(OC(F)(F)F)cc3)nc1)C2`, “inactive”.
In the case of `COc1ccc([C@H]2CNC(=O)C2)cc1OC1CCCC1`, the Potency result is “inactive”.
Take `c1ccc(-c2ncc(CN3CCN(c4ncccn4)CC3)[nH]2)cc1`: the Potency result is “inactive”.
With `COc1cc(N2CCOCC2)ccc1NC(=O)c1csc(-c2cccnc2)n1` the entry was “inactive”.
For `O=C(Nc1cc(-c2ccccc2)nn1-c1ccccc1)c1ccc([N+](=O)[O-])cc1`, the Potency result was “inactive”.
With `Cn1c(CO)c(-c2ccccc2)c2cc([N+](=O)[O-])ccc21` the entry was “inactive”.
With `CCCC(=O)C1CCN(c2ncnc3c2CN(C(=O)c2ccc(-c4ccccc4)cc2)CC3)CC1` the entry was “inactive”; with `O=C(Nc1ccc(-n2nc(C(F)(F)F)cc2C(F)(F)F)cc1)c1ccncc1F`, “inactive”.
With `CCCSc1nc(NC2CC2c2ccc(F)c(F)c2)c2nnn(C3CC(OCCO)C(O)C3O)c2n1` (stereo not given) the entry was “inactive”.
For the compound `C[C@@H]1C(=O)O[C@H]2CC34[C@H]5C[C@@H](C(C)(C)C)C36[C@@H](OC(=O)[C@@H]6O)OC4(C(=O)O5)[C@]21O` (stereo not given in full), the Potency entry is “inactive”.
The entry for `CCOc1ccc(-c2nc(-c3cccc4c3CCC4NCCO)no2)cc1OCC` (stereo not given) is “inactive”; for `O=C(CCCCC1CCCCC1)N1CCC(c2cnc[nH]2)CC1` it is “inactive”; for `CC(C)(C)NCC(O)COc1cccc2c1CCCC2=O` (stereo not given) it is “inactive”.
With `CNc1cc2[nH]c(=O)n(-c3ccc(NC(=O)NS(=O)(=O)c4ccc(Cl)s4)cc3)c(=O)c2cc1F` the entry was “inactive”; with `CC(=O)O[C@]1(C(C)=O)CC[C@H]2[C@@H]3CCC4=CC(=O)CCC4=C3[C@@H](c3ccc(N(C)C)cc3)C[C@@]21C`, “inactive”.
With `CC(C)(O)c1ccc2c(c1)ncn2-c1cccc(-c2ccccc2C#N)c1` the entry was “inactive”; with `O=C(NCCCN1CCOCC1)c1cnn2c(-c3ccccc3)cc(-c3ccccc3)nc12`, “inactive”.
`CN1CC2CN(c3ccc4oc5ccccc5c(=O)c4c3)CC2C1` (stereo not given): the Potency entry is “inactive”.
Take `Cc1cc(-n2c(=O)[nH]c(=O)n(C)c2=O)ccc1Oc1ccc(SC(F)(F)F)cc1`: the Potency entry is “inactive”.
